Assay outcomes as filed in PubChem.
GAA glycogen = GAA glycogen-cleavage inhibition or activation; 300,000 tested, 0.38% active; Potency, µM (titrated, usually from 76.4 µM), actives largely listed as inhibitors; P10253; AID 2100; recombinant GAA, glycogen substrate, Amplex Red glucose oxidase fluorescence;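 note: the screen sought inhibitors and activators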
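Natural-substrate format: glycogen cleavage by 4 nM human enzyme, glucose read by Amplex Red coupling (Ex 573, Em 610 nm). Normalized to enzyme and no-enzyme controls.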
GAA inhib = blocks human lysosomal alpha-glucosidase. purified human GAA, 4-MU-alpha-glucoside fluorescence. Potency, µM (highest dose often 76.9 µM), usual class: inhibitors. 200,000 tested, 0.005% active. AID 1466
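Human alpha-glucosidase, 4 nM, pre-mixed with test compounds before 400 uM 4-methylumbelliferyl substrate; 20 min room temperature at pH 5.0. Fluorescence read after pH 10 stop; AC50 values from Hill-equation fits.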
N370S GC = inhibitors or activators of N370S glucocerebrosidase for Gaucher disease; 330,000 tested, 0.092% active; N370S GC spleen homogenate, 4MU-glucoside fluorescence; Potency, µM (highest dose often 59.4 µM), actives largely listed as inhibitors
aGal spleen mod = inhibits or activates alpha-galactosidase in human spleen homogenate. human spleen homogenate, 4MU-alpha-Gal fluorescence, 40 min. Potency, µM (top dose mostly 80 µM), usual class: inhibitors. 240,000 tested, 0.008% active. AID 2107
Target sequence (P06280 32-429 limits assumed): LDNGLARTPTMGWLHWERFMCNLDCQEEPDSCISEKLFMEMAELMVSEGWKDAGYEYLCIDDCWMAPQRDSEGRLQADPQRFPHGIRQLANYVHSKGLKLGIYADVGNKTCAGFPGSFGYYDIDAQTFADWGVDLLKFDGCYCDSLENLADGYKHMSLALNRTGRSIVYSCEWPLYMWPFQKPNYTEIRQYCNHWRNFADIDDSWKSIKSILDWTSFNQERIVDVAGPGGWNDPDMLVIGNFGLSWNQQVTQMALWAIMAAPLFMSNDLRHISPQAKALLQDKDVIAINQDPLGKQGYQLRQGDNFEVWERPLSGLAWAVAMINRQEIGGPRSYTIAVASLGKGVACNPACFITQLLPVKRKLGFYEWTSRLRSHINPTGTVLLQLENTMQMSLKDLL
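qHTS titration in buffer at pH 5.0. Alpha-galactosidase activity in spleen homogenate was measured via 4-methylumbelliferone release from 1 mM fluorogenic substrate after 40 min at 37C and a pH 10 stop. AC50 came from Hill fits of control-normalized data.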
aGlu spleen mod = inhibits or activates alpha-glucosidase in human spleen homogenate; human spleen homogenate, 4-MU-alpha-glucoside fluorescence; AID 2112; Potency, µM (series often up to 79.9 µM), usual class: inhibitors; P10253; 240,000 tested, 0.006% active
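Human spleen homogenate (1 ug) with 4-methylumbelliferyl-alpha-D-glucopyranoside (1 mM final) in 50 mM citrate/phosphate pH 5.0, 0.01% Tween-20; 40 min at 37 C. Stopped at pH 10; 4-MU fluorescence Ex 365/Em 440 nm; AC50 by Hill fit.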
GLA inh pH 4.5 = blocks human alpha-galactosidase A at pH 4.5. activity change, negative = inhibition, % at 105 µM. purified enzyme, 4-MU-alpha-Gal fluorescence, pH 4.5. P06280. 230,000 tested, under 10 active
Numbers stand for hits; . = inactive; ? = inconclusive; / = not tested or not shown; [ ] = dose if it differs, or a comment. The list is not random: actives were taken first. Their share in the collection is about 0.43%. Calls come from the whole dose curve; as a rule, active = well fitted curve in the direction sought with a large enough effect; inconclusive = small, poorly fitted or top-dose-only effect, or another doubt; inactive = no such curve, though single readings can be large; an effect the other way counts as inactive or inconclusive.

SMILES	GAA glycogen	GAA inhib	N370S GC	aGal spleen mod	aGlu spleen mod	GLA inh pH 4.5
Cc1ccc(-c2nc3ncccn3c2Nc2ccc3c(c2)OCO3)o1	10µM	.	.	.	.	.
Cc1nc(-c2ccccc2)c(-c2ccncc2)o1	/	/	.	.	.	/
CCOC(=O)C1CCCN(c2nc3ccccc3nc2C(C#N)C(=O)OCC)C1 (centres undefined)	.	.	.	.	.	.
Nc1cnc(Nc2ccc(Br)cc2)nc1N	7µM	.	?	.	.	.
CCn1c2ccccc2c2cc(CN3CCN(Cc4ccccc4C)CC3)ccc21	.	/	/	/	/	/
CC(C)C/C(O)=C/c1nc2cc(Cl)ccc2oc1=O	?	.	.	.	.	.
O=C(NN=C1C2CC3CC(C2)CC1C3)c1ccncc1	?	.	.	.	.	.
Cc1ccc(OCCC(=O)N2CCN(c3ccc(O)cc3)CC2)cc1	13µM	/	.	.	.	.
CCN(CC)/[N+]([O-])=N/Oc1cc(O/N=[N+](\[O-])N(C)C)c([N+](=O)[O-])cc1[N+](=O)[O-]	/	/	.	.	.	/
O=C(Nc1ccccc1)Nc1ccc2ocnc2c1	.	.	.	.	.	.
O=C(CSc1n[nH]c(-c2ccccc2)n1)c1ccc(O)c(O)c1	10µM	.	.	.	.	.
COc1cc(OC)c2c(c1C(CCN1CCOCC1)c1ccc(N(C)C)cc1)OC(=O)CC2c1ccc(N(C)C)cc1 (centres undefined)	.	/	10µM	.	.	.
CCOc1ccc(NC(=O)CNC(=O)c2cn(-c3ccccc3OC)c(=O)c3ccccc23)cc1	.	.	13µM	.	.	.
Cc1c(NC(=S)N/N=C/c2ccc(O)cc2)c(=O)n(-c2ccccc2)n1C	7µM	?	.	.	.	.
CN1C2CC(OC(=O)C(CO)c3ccccc3)C[C@@H]1[C@H]1OC21 (some centres undefined)	/	/	.	.	.	.
Cc1ccc(-c2nnc(Nc3ccc(O)cc3)c3ccccc23)cc1S(=O)(=O)NCC1CCCO1 (centres undefined)	15.8µM	/	/	/	/	/
COc1ccc(-c2ccc(OC)c(C3C4C=CCCC4(C)C(=O)N3Cc3ccccc3)c2)cc1 (centres undefined)	/	/	.	.	.	/
COc1cccc(-n2cc(C(=O)NCc3ccccc3OC)c3ccccc3c2=O)c1	40µM	/	/	/	/	/
